Screens from PubChem BioAssay.
Compounds with a hit are over-represented: about 1.6% of the library has one in this group of screens.
KCNQ2 pot: KCNQ2 (rat) channel potentiation; AID 2239; CHO-K1 KCNQ2, FluxOR thallium flux fluorescence; stronger effect = higher value; 310,000 compounds, 0.54% hits; B-score at 10 µM; O88943;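 active = fluorescence ratio B-score at least 3 SD of library B-scores, with initial fluorescence B-score within 3 of them, cut at about 5.3 in these data; same plate scores as AID 2156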;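 also: B-score of peak minus minimum over baseline fluorescence ratio after K+ and Tl+ stimulus; positive B-score means potentiation of KCNQ2 with more thallium influx and brighter signal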
Target sequence (O88943 whole entry, looked up): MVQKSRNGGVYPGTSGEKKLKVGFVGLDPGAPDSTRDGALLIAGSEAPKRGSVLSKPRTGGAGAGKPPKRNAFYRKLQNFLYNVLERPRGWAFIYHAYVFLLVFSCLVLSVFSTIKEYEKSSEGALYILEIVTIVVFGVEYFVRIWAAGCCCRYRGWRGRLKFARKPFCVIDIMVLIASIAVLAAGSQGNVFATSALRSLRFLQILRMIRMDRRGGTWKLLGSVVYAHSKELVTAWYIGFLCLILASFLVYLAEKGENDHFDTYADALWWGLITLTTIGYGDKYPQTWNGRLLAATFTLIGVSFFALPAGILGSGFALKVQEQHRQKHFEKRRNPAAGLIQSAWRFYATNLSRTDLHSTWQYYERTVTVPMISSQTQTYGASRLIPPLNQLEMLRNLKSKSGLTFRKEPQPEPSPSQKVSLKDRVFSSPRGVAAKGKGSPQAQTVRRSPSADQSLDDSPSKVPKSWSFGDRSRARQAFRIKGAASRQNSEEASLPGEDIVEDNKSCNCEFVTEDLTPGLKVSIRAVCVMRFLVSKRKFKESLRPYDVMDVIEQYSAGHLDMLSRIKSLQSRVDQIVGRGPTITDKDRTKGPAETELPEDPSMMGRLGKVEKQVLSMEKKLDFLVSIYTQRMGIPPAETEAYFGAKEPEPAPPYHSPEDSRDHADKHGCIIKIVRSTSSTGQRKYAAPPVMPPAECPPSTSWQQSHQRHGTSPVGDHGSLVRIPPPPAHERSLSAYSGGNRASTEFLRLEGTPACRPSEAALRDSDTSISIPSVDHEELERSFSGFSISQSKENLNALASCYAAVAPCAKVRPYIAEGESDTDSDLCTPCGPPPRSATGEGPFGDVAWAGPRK
KCNQ2 inh: blocks the rat KCNQ2 potassium channel. AID 2156. 310,000 compounds, 1.1% hits. CHO-K1 KCNQ2, FluxOR thallium flux, 20 min; stronger effect = lower value. B-score at 10 µM. O88943;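 active = fluorescence ratio B-score at most minus 3 library SDs, with starting brightness B-score within 2 library SDs, cut at about -5.5 in these data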
Kir21 conf inh: confirmation of mouse Kir2.1 potassium channel inhibitors. Kir2.1-expressing cells, FluxOR thallium flux fluorescence; stronger effect = lower value. 2,300 compounds, 41% hits. AID 2032. Tl flux remaining, % of negative control (stronger effect = lower value), % at 10 µM. shares compounds with KCNQ2 pot;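 active = Primary-screen hit whose thallium flux fell at least 3 control SD below untreated wells in both duplicates, with normal baseline fluorescence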;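 also: 0% = blank wells without stimulus and 100% = stimulated no-compound controls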
HEK293 Tl flux: parental HEK293 activity in Kir2.1 inhibitor counter-screen; shares compounds with KCNQ2 pot; parental HEK293 cells, FluxOR thallium flux fluorescence; 0% = unstimulated blank wells; FluxOR signal as % of negative control (100 = no effect), % at 10 µM; 2,300 compounds, 19% hits; AID 2105;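 active = dye signal at least 3 control SD above or below untreated wells in both duplicates, raw fluorescence within 3, either direction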;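 also: percent is based on the flux ratio of peak minus minimum fluorescence over baseline F0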
CHO-K1 Tl ctr: parental CHO-K1 activity in KCNQ2 potentiator counter-screen | shares compounds with KCNQ2 pot | activity increase over 3SD of controls, % at 10 µM | parental CHO-K1 cells, FluxOR thallium flux fluorescence; zero = vehicle mean+3SD, 100% = vehicle-minus-blank window | 1,200 compounds, 43% hits | AID 2282;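 active = signal rise of at least 3 SD above the untreated control mean, in both duplicate wells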;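 also: counter screen of KCNQ2 potentiator hits so any rise reflects channel-independent effects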
KCNQ1 sel pot: tests whether KCNQ2 potentiators also act on human KCNQ1; shares compounds with KCNQ2 pot; CHO KCNQ1 stable, FluxOR thallium flux fluorescence; beyond 3SD, as % of vehicle-control signal; activation over 3SD threshold, % at 10 µM; 1,200 compounds, 28% hits; AID 2283;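 active = fluorescence ratio rise of at least 3 SD of vehicle wells above their mean, in both replicate wells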;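 also: 0% = vehicle mean plus 3 SD and 100% = vehicle minus unstimulated blank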
KCNQ2 pot confirm: rat KCNQ2 channel potentiator confirmation; shares compounds with KCNQ2 pot; CHO-KCNQ2 cells, FluxOR thallium flux fluorescence; potentiation, less the hit threshold, % at 10 µM; 1,200 compounds, 68% hits; AID 2287;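 active = fluorescence ratio rising 3 SD or more over the vehicle control mean in both replicates, plus primary screen hit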;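 also: peak minus minimum thallium fluorescence divided by baseline after K/Tl stimulus; 0% = vehicle mean plus 3 SD and 100% = vehicle minus unstimulated blank difference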
Kir21 spec: mouse Kir2.1 off-target activity of KCNQ2 potentiators | shares compounds with KCNQ2 pot | HEK293 Kir2.1, FluxOR thallium flux fluorescence | activity over 3SD threshold, % at 10 µM | 1,200 compounds, 2% hits;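 active = fluorescence ratio rise of at least 3 SD above the vehicle-control mean, seen in both replicates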;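 also: 0% = vehicle mean plus 3 SD and 100% = vehicle minus no-stimulus blank window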
KCNQ2 W236L pot: KCNQ2 potentiators acting on retigabine-insensitive rat KCNQ2 W236L mutant. shares compounds with KCNQ2 pot. AID 2558. 940 compounds, 10% hits. CHO KCNQ2-W236L, automated patch clamp current. current increase over 3SD of negative controls (%), stronger effect = higher value, % at 25 µM;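 active = current increase at least 3 SD of the untreated controls above them in both duplicate recordings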
* hit, by the source's call; i = inactive; nt = no result shown.

SMILES	KCNQ2 pot	KCNQ2 inh	Kir21 conf inh	HEK293 Tl flux	CHO-K1 Tl ctr	KCNQ1 sel pot	KCNQ2 pot confirm	Kir21 spec	others
CCCOc1cccc(-c2cc(C(=O)N/N=C/c3ccccn3)c3ccccc3n2)c1	5.5*	i	i	i	-12.6	-35.7	-25.7	-41.1
CCc1nc(SCC(=O)c2ccccc2)c2c(=O)n(C)c(=O)n(C)c2n1	5.4*	i	i	i	-24.8	-18.9	5.8*	-23.1	KCNQ2 W236L pot=i
CCN1/C(=C/C=C/C=C/C=C/c2sc3ccccc3[n+]2CC)Sc2ccccc21	nt	i	nt	nt	nt	nt	nt	nt
CC(Oc1ccc2ccc(=O)oc2c1)C(=O)c1ccccc1 (stereo not given)	0.15	i	nt	nt	nt	nt	nt	nt
CCc1ccc(C(C(=O)NCc2ccc(OC)cc2)N(CCOC)C(=O)Cc2cccs2)cc1 (stereo not given)	nt	i	nt	nt	nt	nt	nt	nt
COCCCN(C(=S)Nc1cc(Cl)cc(Cl)c1)C(C)c1ccncc1 (stereo not given)	0.36	i	nt	nt	nt	nt	nt	nt
Cc1c(Cl)cccc1Nc1nc(NCCO)c2ccccc2n1	nt	i	35.0%*	i	nt	nt	nt	nt
CC(=O)Nc1ccc(S(=O)(=O)NCCC(=O)OCc2csc(CC(=O)Nc3ccccc3C)n2)cc1	1.47	i	nt	nt	nt	nt	nt	nt
COCCNC(=O)c1ccc(Cl)c(S(=O)(=O)Nc2cccc(C)c2C)c1	nt	i	nt	nt	nt	nt	nt	nt
Cc1ccccc1CSCc1nc(N)nc(Nc2ccccc2C)n1	0.58	i	nt	nt	nt	nt	nt	nt
Cc1ccc(/C(=N/Nc2nc3ccccc3s2)C2=C(O)c3ccccc3C2=O)cc1	0.85	i	i	i	nt	nt	nt	nt
N#Cc1ccc(CC(C(=O)O)N2Cc3ccccc3C2=O)cc1 (stereo not given)	0.07	i	nt	nt	nt	nt	nt	nt
Cc1[nH]c(C)c(S(=O)(=O)N2CCN(c3cccc(Cl)c3)CC2)c1C(=O)N1CCCCC1	nt	i	nt	nt	nt	nt	nt	nt
CCc1ccc(CNC(=O)C2CCN(S(=O)(=O)N3CCC(C)CC3)CC2)cc1	6.89*	i	i	i	-13.7	-6.7	-7.5	-27.8
Cc1ccc(NC(=S)NCc2ccc(F)cc2)c(C)c1	5.52*	i	i	i	-6.9	-8.2	42.1*	-52.9	KCNQ2 W236L pot=i
Cn1c(=O)c2c(nc(CN3CCc4ccccc4C3)n2Cc2ccc(F)cc2)n(C)c1=O	nt	i	nt	nt	nt	nt	nt	nt
O=C(COC(=O)C1CCN(S(=O)(=O)c2c(Cl)cccc2Cl)CC1)NCc1ccco1	nt	i	nt	nt	nt	nt	nt	nt
CC1C(=O)N2CCCc3cc(NC(=O)C4CC4)cc1c32 (stereo not given)	0.64	i	nt	nt	nt	nt	nt	nt
CC(=O)N1c2ccc(N=Cc3cc(Br)cc(Br)c3O)cc2CC1C (stereo not given)	11.8*	i	i	i	-16.5	43.4*	13.6*	-33.1	KCNQ2 W236L pot=i
COc1ccc(N2CCN(CC(=O)NCc3ccc(Cl)cc3)CC2)cc1	nt	i	nt	nt	nt	nt	nt	nt
COc1ccc(Cc2nc3ccc(C(=O)N(C)C(C)c4ccon4)cc3o2)cc1 (stereo not given)	0.83	i	nt	nt	nt	nt	nt	nt
CN(C(=O)COn1nnc2ccc(S(=O)(=O)N3CCOCC3)cc21)c1ccccc1	0.23	i	nt	nt	nt	nt	nt	nt
Cc1cccc(C(=O)N[C@H](C(=O)OCC(=O)NC(=O)c2cccn2C)C(C)C)c1	0.02	i	nt	nt	nt	nt	nt	nt
CC1CC(=O)N(CC(=O)Nc2ccc(F)cc2F)c2ccccc2S1(=O)=O (stereo not given)	0.34	i	nt	nt	nt	nt	nt	nt
Cc1ccc(-c2oc3ccccc3c(=O)c2O)cc1	5.64*	i	i	162.5%*	-20.6	-22.4	21.0*	-37.0	KCNQ2 W236L pot=i
SMILES	KCNQ2 pot	KCNQ2 inh	Kir21 conf inh	HEK293 Tl flux	CHO-K1 Tl ctr	KCNQ1 sel pot	KCNQ2 pot confirm	Kir21 spec	others
Cc1ccc(SCC(=O)OC(C)C(=O)Nc2ccc(S(N)(=O)=O)cc2)cc1C (stereo not given)	0.01	i	nt	nt	nt	nt	nt	nt
CC(C)CCn1c2ccccc2c2cc(CC(N)=O)ccc21	0.94	i	i	i	nt	nt	nt	nt
C=CCn1c(COc2ccc(Cl)cc2)nnc1SCC(=O)N/N=C/c1cccc(O)c1	1	i	nt	nt	nt	nt	nt	nt
CN(NS(=O)(=O)c1ccc(Cl)cc1)c1ncc(C(F)(F)F)cc1Cl	3.35	i	57.5%*	i	nt	nt	nt	nt
CCS(=O)(=O)N1CCCC(C(=O)Oc2ccc(Br)cc2)C1 (stereo not given)	1.5	i	nt	nt	nt	nt	nt	nt
Cc1cccc(CS(=O)(=O)c2ncc(Cl)c(C(=O)NCc3ccccc3)n2)c1	nt	i	nt	nt	nt	nt	nt	nt
Cc1ccc(NC(=O)c2cc(C(C)(C)C)nn2Cc2ccccc2)cc1	nt	i	nt	nt	nt	nt	nt	nt
CC(C)(C)c1csc(NC(=O)c2ccc(Cl)s2)n1	0.69	i	nt	nt	nt	nt	nt	nt
COc1ccc(-c2csc(NC(=O)CSc3nc(C)nc4sc(C(=O)O)c(C)c34)n2)cc1	1.59	i	nt	nt	nt	nt	nt	nt
COc1ccc(C(CNC(=O)COc2ccc(C)c(C)c2)N2CCCCC2)cc1 (stereo not given)	nt	i	nt	nt	nt	nt	nt	nt
Cc1ccc(-c2nc3ccccn3c2NCc2ccc3c(c2)OCO3)cc1	nt	i	75.5%*	i	nt	nt	nt	nt
COc1ccc(-c2cn(-c3ccc(C)cc3C)c(=O)[nH]2)cc1OC	nt	i	nt	nt	nt	nt	nt	nt
CCCCOCCCNC(=O)c1ccc2c(c1)OCO2	6.52*	i	i	i	1.4*	-13.9	-26.0	-37.5
CCOc1ccc(C(C)=O)cc1CSc1nnnn1-c1ccc(O)cc1	nt	i	62.0%*	i	nt	nt	nt	nt
CN(Cc1ccc(F)cc1)C(=O)C(Cc1ccccc1)NC(=O)c1ccccc1 (stereo not given)	nt	i	nt	nt	nt	nt	nt	nt
Clc1ccc(CNC2CCN(Cc3ccccc3)CC2)cc1	nt	i	28.0%*	i	nt	nt	nt	nt
COc1cc(OC)c(C2CC(=O)N3CN(C)CSC3=C2C#N)cc1OC (stereo not given)	1.26	i	nt	nt	nt	nt	nt	nt
Oc1ccc(Cc2ccc(Cl)cc2)c(O)c1	5.58*	i	i	i	105.5*	-8.6	-10.3	-48.2
Nc1nc(Nc2ccc(Cl)cc2)nc2ccccc12	nt	i	i	173.5%*	nt	nt	nt	nt
